Shown are actives, neighbours in structure and some others; about 6.7% of the full set was active somewhere.
Pf_Dd2_inh = blocks growth of Plasmodium falciparum Dd2 parasites | P. falciparum Dd2 growth, SYBR Green, 72 h; hits give low values | activity change, % at 10 µM | 94,000 tested, 2.3% active | AID 1159554; in the data active means activity change below about -80%; inconclusive means no clear call, values can overlap the other calls
T_cruzi_growth-1 = blocks T. cruzi growth in NIH3T3 culture. T. cruzi beta-gal in NIH3T3, GalScreen luminescence, 90 h. inhibition, % at 8.34 µM. 77,000 tested, 5.9% active. AID 624255;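 active means mean inhibition above about 93%, with at least 55% of replicates each passing it, limit read from the data, passing the limit was not always enough; inconclusive means only one of those two conditions holds; inactive means neither condition holds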
C_diff_growth = C. difficile growth inhibition; 86,000 tested, 0.25% active; growth activity, negative = inhibition, % at 16 µg/mL (by protocol); Clostridium difficile clinical isolate growth, OD600, 24 h; hits give low values;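 active means mean growth activity at or below -80% and every replicate also at or below -80%; inconclusive means mean at or below -80% but some replicate above -80%; inactive means mean growth activity above -80%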;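 further: 0% = DMSO wells and -100% = levofloxacin 16 µg/mL wells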
T_cruzi_growth-2 = Trypanosoma cruzi proliferation inhibition; shares compounds with T_cruzi_growth-1; inhibition, % at 8.35 µM; T. cruzi beta-gal in NIH3T3, GalScreen luminescence, 90 h; 5,600 tested, 72% active;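 active means mean replicate inhibition above about 95% and at least 55% of replicates individually reaching it, limit read from the data; inconclusive means only one of the two criteria is met; inactive means neither criterion is met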
T_cruzi_growth-3 = inhibitors of T. cruzi proliferation. shares compounds with T_cruzi_growth-1. T. cruzi beta-gal in NIH3T3, GalScreen luminescence, 90 h. inhibition, % at 2.09 µM. 5,600 tested, 21% active. AID 651740;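 active means mean inhibition above about 95%, with at least 55% of replicates also reaching it, limit read from the data; inconclusive means meets just one of the two conditions; inactive means meets neither condition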;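 further: plate controls were neutral control median for no effect and positive control median for full effect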
3T3_cytotox = cytotoxicity in mouse NIH/3T3 fibroblasts | cytotoxicity (signal decrease), % at 8.35 µM | AID 651742 | NIH/3T3 viability, CellTiter-Glo ATP luminescence, 90 h | shares compounds with T_cruzi_growth-1 | 5,600 tested, 14% active;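 active means mean signal decrease across replicates above about 35% based on untreated-well scatter, with enough replicates individually passing, limit read from the data; inconclusive means no rule stated though some were filed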;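 further: 0% = median of neutral control wells and 100% = median of positive control wells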
3T3_cytotox_2 = cytotoxicity in mouse NIH/3T3 fibroblasts | shares compounds with T_cruzi_growth-1 | inhibition, % at 24.9 µM | AID 651744 | NIH/3T3 viability, CellTiter-Glo ATP luminescence, 90 h | 5,600 tested, 56% active;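 active means mean loss of cell viability signal at or above a set limit, and enough replicates individually reaching it; inconclusive means meets only the mean limit or only the replicate share; inactive means meets neither condition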;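 further: 0% = median of neutral control wells and 100% = median of positive control wells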
* marks the source's active call; other numbers are inactive results; ? = inconclusive; . = no result shown.

SMILES Pf_Dd2_inh T_cruzi_growth-1 C_diff_growth T_cruzi_growth-2 T_cruzi_growth-3 3T3_cytotox 3T3_cytotox_2
C[C@@H]1CCCCO[C@@H](CN(C)Cc2ccc(C(F)(F)F)cc2)[C@H](C)CN([C@H](C)CO)C(=O)c2cc(NC(=O)Nc3ccc(F)cc3)ccc2O1 9.2 110.1* . 91.7 107.5* 9.9 57.3*
C[C@@H]1CCCCO[C@@H](CN(C)C(=O)Nc2ccccc2)[C@@H](C)CN([C@@H](C)CO)C(=O)c2cc(NC(=O)Nc3cccc4ccccc34)ccc2O1 ? . -2.3 . . . .
CCNC(=O)C[C@@H]1CC[C@H]2[C@@H](COC[C@H](O)CN2C(=O)Nc2ccc(Cl)c(Cl)c2)O1 2.9 34.4 . . . . .
C[C@H]1CCCCO[C@H](CN(C)C(=O)Cc2ccccc2)[C@@H](C)CN([C@@H](C)CO)C(=O)c2cc(NC(=O)Nc3ccc4c(c3)OCO4)ccc2O1 -71.1 114.7* 0.9 111.6* 4.9 -15.1 2.5
COc1cccc(-c2ccc([C@H]3[C@@H](CO)N4CCCCN(CC5CCOCC5)C[C@H]34)cc2)c1 -26.4 106.5* -8.9 107.0* 70.2 8.5 96.9*
C[C@@H]1CN([C@H](C)CO)S(=O)(=O)c2ccc(C3=CCCCC3)cc2O[C@H]1CN(C)S(=O)(=O)c1ccc(F)cc1 -57.0 122.2* 14.8 102.7* 81.8 42.1* 87.8*
O=C(C[C@@H]1CC[C@@H](NC(=O)c2ccncc2)[C@H](CO)O1)NCCc1ccncc1 8.1 . 2.0 . . . .
C[C@H](CO)N1C[C@H](C)[C@@H](CN(C)S(C)(=O)=O)Oc2cc(C#Cc3ccc(F)cc3)ccc2S1(=O)=O -16.4 106.4* 1.3 109.0* 63.9 5.5 52.0*
COc1ccccc1C(=O)Nc1ccc2c(c1)OC[C@@H](C)N(C)C[C@@H](C)[C@@H](OC)CN(C)C2=O -2.7 5.3 . . . . .
C[C@@H]1CN([C@@H](C)CO)S(=O)(=O)c2ccc(C#Cc3cccc(F)c3)cc2O[C@@H]1CN(C)S(=O)(=O)c1ccccc1F -57.4 105.6* 11.5 101.6* 110.5* 34.5* 28.2
C[C@H]1CN([C@@H](C)CO)S(=O)(=O)c2ccc(C#Cc3ccc(F)cc3)cc2O[C@H]1CN(C)C(=O)NC1CCCC1 ? 98.7* -13.7 98.6* 112.8* 2.4 104.4*
O=C(C[C@@H]1CC[C@@H]2[C@H](COC[C@H](O)CN2Cc2ccccc2)O1)N1CCOCC1 11.4 -15.2 3.2 . . . .
C[C@@H]1CN([C@@H](C)CO)S(=O)(=O)c2ccc(C3=CCCCC3)cc2O[C@H]1CN(C)C(=O)Cc1ccncc1 -72.5 80.5 -1.9 . . . .
C[C@@H]1CN([C@@H](C)CO)C(=O)c2cc(NS(=O)(=O)c3ccccc3)ccc2O[C@@H](C)CCCCO[C@@H]1CN(C)C(=O)Nc1ccccc1 -55.5 . . . . . .
Cc1ccc(S(=O)(=O)N(C)C[C@H]2Oc3cc(C4=CCCC4)ccc3S(=O)(=O)N([C@H](C)CO)C[C@@H]2C)cc1 -72.9 . 5.0 . . . .
CCN1[C@H](C(=O)NCCCN(C)C)[C@@H](CO)[C@@H]2Cn3c(ccc(-c4cccc(F)c4)c3=O)[C@@H]21 29.9 . -2.5 . . . .
C[C@H]1CN([C@@H](C)CO)C(=O)Cc2cc(NC(=O)Cn3cnnn3)ccc2O[C@H]1CN(C)S(=O)(=O)c1ccc(Cl)cc1 -8.0 8.9 -1.3 . . . .
CN1[C@@H]2c3ccc(/C=C/c4ccccc4)c(=O)n3C[C@H]1[C@H](CO)[C@H]2C(=O)NC1CCCCC1 -6.6 . -5.6 . . . .
C[C@@H]1CN([C@@H](C)CO)C(=O)c2cc(NC(=O)C3CCCCC3)ccc2O[C@@H](C)CCCCO[C@H]1CN(C)Cc1ccc(C(F)(F)F)cc1 -55.9 ? 16.9 88.8 116.1* 25.9 7.1
Cn1cnc(S(=O)(=O)N2CCCCN3[C@H](C2)[C@H](c2ccc(C#CC4CCCC4)cc2)[C@@H]3CO)c1 -16.6 31.9 -5.1 . . . .
C[C@@H]1CN([C@@H](C)CO)C(=O)c2cc(NC(=O)Nc3cccc4ccccc34)ccc2O[C@@H]1CN(C)Cc1ccc(Oc2ccccc2)cc1 -35.5 123.6* 11.2 98.7* 104.6* 29.3 27.3*
COCC#Cc1ccc([C@H]2[C@@H](CO)N3CCCCN(C(=O)CN(C)C)C[C@H]23)cc1 29.5 120.7* 2.3 50.5 35.5 -24.2 -4.0
COc1ccc2c3c([nH]c2c1)[C@H](CO)N(C)CC31CCN(S(=O)(=O)c2cccc(F)c2)CC1 -60.2 . 6.8 . . . .
C[C@H]1CN([C@@H](C)CO)C(=O)c2cccc(NC(=O)Nc3ccccc3)c2O[C@@H]1CN(C)CC1CCCCC1 -25.2 67.8 4.1 . . . .
C[C@H]1CCCCO[C@H](CN(C)C)[C@@H](C)CN([C@@H](C)CO)C(=O)c2cc(NC(=O)Nc3ccc(C(F)(F)F)cc3)ccc2O1 . 43.2 9.5 . . . .
SMILES Pf_Dd2_inh T_cruzi_growth-1 C_diff_growth T_cruzi_growth-2 T_cruzi_growth-3 3T3_cytotox 3T3_cytotox_2
CN1[C@H](C(=O)NC2CCCC2)[C@@H](CO)[C@@H]2Cn3c(ccc(-c4cccc(F)c4)c3=O)[C@@H]21 3.6 . 34.0 . . . .
O=C(NCC[C@@H]1CC[C@@H](NC(=O)C2CCCC2)[C@@H](CO)O1)c1cnccn1 4.0 . -0.6 . . . .
C[C@@H]1CN([C@@H](C)CO)S(=O)(=O)c2ccc(C#Cc3ccccc3)cc2O[C@@H]1CN(C)C(=O)Cc1ccccn1 ? 67.2 -9.8 . . . .
CS(=O)(=O)N1[C@H](C#N)[C@H](c2ccc(C#Cc3cccc(F)c3)cc2)[C@H]1CO -30.1 ? -6.9 ? 83.4 -0.5 32.0*
Cc1ccccc1S(=O)(=O)N1CC[C@@H]2[C@@H](CO)N(C)c3ccc(-c4ccccc4)cc3[C@@H]21 -1.5 ? 6.2 111.2* 107.9* 22.7 103.9*
O=C(N[C@H]1CC[C@H](CCNS(=O)(=O)c2ccccc2Cl)O[C@H]1CO)c1ccccc1 23.1 20.7 -0.4 . . . .
Cc1ccc(S(=O)(=O)N(C)C[C@H]2OCCCC[C@H](C)Oc3ccc(NC(=O)Nc4ccccc4)cc3C(=O)N([C@H](C)CO)C[C@@H]2C)cc1 -70.9 109.7* 3.2 103.5* 89.1 19.6 10.8
COc1cccc(-c2ccc3c(c2)O[C@H](CN(C)C(=O)C2CC2)[C@@H](C)CN([C@@H](C)CO)S3(=O)=O)c1 -33.2 81.1 . . . . .
CS(=O)(=O)N1[C@H](CO)[C@H](c2ccc(C#Cc3cccc(F)c3)cc2)[C@@H]1C#N -0.7 89.3 15.2 . . . .
COc1cccc(C#Cc2cnc3c(c2)C(=O)N([C@H](C)CO)C[C@@H](C)[C@H](CN(C)C(=O)C2CCCCC2)O3)c1 -68.0 98.5 22.0 . . . .
